# Measured values reported in PubChem BioAssay (NCATS).
# Results filed as inconclusive are left out. Where a call stands in place of a potency, no number is given. Calls of active or inactive are those of the source. The call rests on the fitted dose curve; in most records, active means well fitted inhibition curve with a large enough effect; inconclusive means small, poorly fitted or top-dose-only effect; inactive means flat fitted curve, though single readings scatter.
# Tested on: MKL-1
# Assay: qHTS assay to identify novel small-molecules to repurpose for Merkel cell carcinoma treatment (AID 1296009); further: nearly all actives have a fitted effect of over 60% in size
# Settings: MCC and control cell lines, CellTiter-Glo viability, 72 h; series mostly up to 46 µM
# Outline: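 Luminescence from CellTiter-Glo, read 10 min after addition at room temperature, reported viability following a 72 hr, 37 degree celsius treatment with NPC or MIPE compounds in titration; values normalized to plate controls.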
# Potency means the concentration at half of the fitted maximal effect.
row,Structure (SMILES),Potency
1,CCOC(=O)c1ccccc1O,inactive
2,Cc1c(N)c(=O)n(-c2ccccc2)n1C,inactive
3,C[N+]1(C)[C@@H]2CC(OC(=O)[C@H](CO)c3ccccc3)C[C@H]1[C@@H]1O[C@@H]12 (stereo not given in full),inactive
4,c1ccc2sc(SSc3nc4ccccc4s3)nc2c1,inactive
5,COc1cc(NC(C)CCCN)c2ncccc2c1 (stereo not given),2990 nM (active)
6,CCCC(=O)OC[C@@H](OC(=O)CCC)[C@@H](OC(=O)CCC)[C@H](Cn1c2nc(=O)[nH]c(=O)c-2nc2cc(C)c(C)cc21)OC(=O)CCC,6680 nM (active)
7,CC(=O)c1ccc(OCC(=O)N2CCCCC2)cc1,inactive
8,CCOc1ccc2nc(S(N)(=O)=O)sc2c1,inactive
9,CN(C)CCn1nnnc1SCC1=C(C(=O)O)N2C(=O)[C@@H](NC(=O)Cc3csc(N)n3)[C@H]2SC1,inactive
10,CCCCCCCCCCCCCCCC(=O)OC(C)C,inactive
11,CCCCCCCCCCCCCCCCCC(=O)O,inactive
12,CNC(=O)c1c(I)c(NC(=O)CCCCC(=O)Nc2c(I)c(C(=O)O)c(I)c(C(=O)NC)c2I)c(I)c(C(=O)O)c1I,inactive
13,CCC1C(=O)OCC1Cc1cncn1C (stereo not given),inactive
14,Nc1ccc(C(=O)O)c(O)c1,inactive
15,[O-][n+]1ccccc1SSc1cccc[n+]1[O-],231 nM (active)
